# Compound activity from PubChem.
# Only a selection was taken, and hits are over-represented in it overall.
# Cruzain Triton: inhibitors of Trypanosoma cruzi cruzain with detergent; P25779; purified cruzain, Z-FR-AMC fluorescence, 0.01% Triton; Potency, µM, inactives show max response, negative = inhibition, hits mostly inhibitors; actives 0.43% (n = 200,000); active = well fitted curve in the direction sought with a large enough effect; inconclusive = small, poorly fitted or top-dose-only effect, or another doubt; inactive = no such curve, though single readings can be large; an effect the other way counts as inactive or inconclusive;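 note: potency is the fitted concentration of half-maximal effect; plate controls were neutral wells for no effect and buffer without enzyme for full effect; nearly all actives have a fitted effect of over 40% in size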
# Target sequence (P25779 123-467 limits assumed): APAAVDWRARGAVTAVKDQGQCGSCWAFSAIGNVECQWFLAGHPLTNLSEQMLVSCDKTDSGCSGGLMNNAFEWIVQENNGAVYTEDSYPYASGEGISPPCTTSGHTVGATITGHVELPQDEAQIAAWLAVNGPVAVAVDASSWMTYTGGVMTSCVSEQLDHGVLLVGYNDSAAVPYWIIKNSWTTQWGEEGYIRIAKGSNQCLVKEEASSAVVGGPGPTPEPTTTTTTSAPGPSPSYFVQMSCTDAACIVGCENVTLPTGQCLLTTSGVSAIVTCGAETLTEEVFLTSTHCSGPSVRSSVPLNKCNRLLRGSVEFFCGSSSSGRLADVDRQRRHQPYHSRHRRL
#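 Enzyme 1.5 nM, Z-FR-AMC 2 uM, NaOAc 100 mM pH 5.5, DTT 5 mM, Triton X-100 0.01%; 15 min RT compound preincubation; kinetic ex360/em450, 60 s delta.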
# NS1 inh: blocks influenza NS1 protein function | Potency, µM (series often up to 46.1 µM), for the others: at the top dose activity, positive = more growth | actives 0.4% (n = 270,000) | AID 2326; note: potency is the fitted concentration of half-maximal effect; actives are rising curves; nearly all actives have a fitted effect of over 50% in size
#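 In this qHTS, NS1 from influenza A is expressed in budding yeast, where it slows growth. Cells are switched from glucose to 2% galactose medium (pH 6.0, -URA), treated with compound, and growth recovery is read at OD600.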
# Cruzain inh noDet: inhibitors of Trypanosoma cruzi cruzain without detergent; actives 2.3% (n = 200,000); Potency, µM, for inactives: max response, negative = inhibition, actives largely listed as inhibitors; purified cruzain, Z-FR-AMC fluorescence, no detergent; P25779; active = well fitted curve in the direction sought with a large enough effect; inconclusive = small, poorly fitted or top-dose-only effect, or another doubt; inactive = no such curve, though single readings can be large; an effect the other way counts as inactive or inconclusive;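 note: potency is the fitted concentration of half-maximal effect; plate controls were enzyme without inhibitor for no effect and buffer without enzyme for full effect; nearly all actives have a fitted effect of over 40% in size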
#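 Detergent-free condition (0.00005% Triton X-100) in acetate buffer pH 5.5 with DTT. 1.5 nM enzyme and compound were pre-mixed 15 min, then 2 uM Z-FR-AMC substrate added; reaction progress from fluorescence change between first and third reads (60 s).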
# Flu NS1 inh: influenza NS1 function inhibition validation. activity change, negative = inhibition, % at 32.9 µM. influenza NS1 function cell assay, 15-point titration. AID 492980. 1,400 tested, under 10 active. shares compounds with NS1 inh; note: 0% is about no effect
# * = called active by the depositor; ? = inconclusive; · = not tested or not shown. Unless noted, calls come from the whole dose curve.
SMILES,Cruzain Triton,NS1 inh,Cruzain inh noDet,Flu NS1 inh
C=CCn1c(-c2oc3nc(-c4ccccc4)cc(-c4ccccc4)c3c2N)n[nH]c1=S,-11%,1.1µM*,25µM*,-7
CCOC(=O)C(=O)Nc1ccc([N+](=O)[O-])cc1OC,-5%,-3%,1%,·
CC(Sc1nc2cc([N+](=O)[O-])ccc2n1-c1ccc(F)cc1)C(=O)NCc1ccc2c(c1)OCO2 (stereo unspecified),-13%,?,?,·
O=C(C1CCCN(S(=O)(=O)c2cnc[nH]2)C1)N1CCN(c2ccc(Cl)cc2)CC1 (stereo unspecified),0%,-9%,?,·
CC(=O)c1sc(N/N=C\c2ccc(Br)cc2)nc1C,-13%,15%,?,·
CC(C)c1ccccc1-n1c(SCC(=O)N2CCc3ccccc3C2)nc2ccccc2c1=O,5%,22µM*,?,-7
COc1ccc(-n2nnnc2SCC(=O)Nc2cc(OC)c([N+](=O)[O-])cc2C)cc1,·,1%,·,·
COc1ccc(-c2c(C)nc(N)nc2-c2ccc(OCc3ccc(C)cc3)cc2O)cc1OC,-6%,3.2µM*,?,2
Cc1ccc(Cn2ccc(NC(=O)c3cc4nc5c(c(C(F)(F)F)n4n3)CCc3ccccc3-5)n2)cc1,3%,-9%,0%,·
CCn1c(SCc2nc(-c3ccc(Cl)cc3)no2)nnc1-c1ccco1,-6%,-47%,12%,·
CC1=C(C(=O)OCc2ccc3c(c2)OCO3)C(c2ccccc2)NC(=O)N1 (stereo unspecified),-4%,-22%,-6%,·
O=C(NCC(=O)N1CCN(C(=O)c2ccco2)CC1)c1ccccc1,·,11%,·,·
COc1cccc(/C=C/C(=C2/C(=O)N(c3ccccc3)N=C2C)c2ccccc2)c1OC,-4%,25%,-15%,·
CCS(=O)(=O)N1CCN(C(=O)CCC2CCCC2)CC1,-1%,1%,11%,·
O=C(Nc1nc(-c2ccco2)c(-c2ccco2)s1)C1CC(=O)N(c2ccc3c(c2)OCCO3)C1 (stereo unspecified),-28%,10µM*,-11%,15
Cc1cc(NC(=O)CC2CCCC2)n(-c2nc3ccccc3[nH]2)n1,-7%,-15%,-12%,·
CCn1cc(CCC(=O)NCc2ccccc2OC)c2ccccc21,-4%,-8%,-20%,·
COCCN=c1scc(-c2ccc3c(c2)NC(=O)CO3)n1/N=C(\C)c1ccc(O)cc1,·,10%,·,·
COc1ccc(C(=O)Nc2nnc(C3=COCCO3)o2)cc1OC,·,5%,·,·
Cn1cccc1/C=N/N1CCN(c2ccccn2)CC1,-3%,?,12%,-22
Cc1ccc(Cn2c(C(=O)O)c(CNCc3ccc(C)o3)c3ccc(C)cc32)cc1,-9%,·,?,·
CN(C)S(=O)(=O)c1ccc(NC(=O)CSc2nc3ccccc3n2-c2ccccc2)cc1,-6%,10µM*,3%,5
CCOC(=O)c1c(NC(=O)c2cc(C)on2)c2cc([N+](=O)[O-])ccc2n1C,·,1%,·,·
CCN(CC)c1ccc(NC(=O)CSc2nnc3nc(C)cc(C)n23)cc1,2%,?,4%,-22
CCN(CC)c1ccc(NC(=S)NC(=O)c2ccco2)cc1,·,0%,·,·
SMILES,Cruzain Triton,NS1 inh,Cruzain inh noDet,Flu NS1 inh
C=CCn1c(SCN2C(=O)c3ccccc3C2=O)nc2ccc(Cl)cc2c1=O,-4%,2%,7%,·
Nc1c(C(=O)c2ccc(Cl)cc2)sc2nc3c(cc12)CCC3,-4%,4%,-17%,·
Cc1nc(C)c(CCNC(=O)c2ccc(C(F)(F)F)cc2)s1,-13%,-5%,1%,·
CCOc1ccc(C(=O)NCC(=O)OCCCOC(=O)CNC(=O)c2ccc(OCC)cc2)cc1,·,16%,·,·
CCOc1ccc2nc(Cl)c(C3CC(c4ccco4)=NN3S(=O)(=O)c3ccccc3)cc2c1 (stereo unspecified),-6%,10µM*,?,-19
Cc1ccc(C(=O)Nc2ccccc2C(=O)O)cc1S(=O)(=O)Nc1ccccc1,·,16µM*,·,28
CSCCC(NS(=O)(=O)c1ccc2c(c1)oc(=O)n2C)C(=O)NC1CCC(C)CC1 (stereo unspecified),2%,?,-3%,·
Brc1ccc(C2Nc3cccc4cccc(c34)N2)o1,-12%,?,7.9µM*,2
CCOc1ccc(/C(O)=C2/C(=O)C(=O)N(c3ncccn3)C2c2ccccc2)cc1 (stereo unspecified),-6%,2µM*,-12%,-12
Cc1sc(C(=O)NCc2cccnc2)c2nc(C)n(CC(=O)NCc3cccnc3)c(=O)c12,1%,0%,4%,·
Brc1ccccc1-c1nnc(CSc2nncn2-c2ccccc2)o1,2%,3%,-8%,·
CCNC(=S)N/N=C1\C(=O)c2cccc3cccc1c23,2%,6%,?,·
Cc1ccc(-c2nc3ccsc3c(=O)[nH]2)cc1,·,-5%,·,·
CC(C)(C)OC(=O)[C@H](Cc1ccccc1)NC(=O)c1nc[nH]c1C(=O)NCC(=O)OCc1ccccc1,·,11µM*,·,-23
CN(C(=O)COC(=O)CCc1c[nH]c2ccccc12)C(c1ccccc1)c1ccccc1,-7%,8.9µM*,-26%,-14
COc1ccccc1OCc1ccc(C(=O)Nc2ccc(C)c(C)c2)o1,-3%,·,4%,·
O=C(NCCN1CCOCC1)c1ccc(Cl)c(S(=O)(=O)N2CCCC2)c1,·,4%,·,·
O=S(=O)(Nc1nc2ccccc2nc1Nc1ccc2c(c1)OCO2)c1ccccc1,-3%,1%,?,·
CCOc1ccc(-c2nc(C#N)c(NCC(C)C)o2)cc1,0%,-18%,17%,·
COc1ccc(OCC(NS(=O)(=O)c2ccc(-n3cnnn3)cc2)C(C)C)cc1 (stereo unspecified),·,-11%,·,·
Cc1cccc(NC(=O)Nc2cccs2)c1C,-8%,·,-10%,·
CCS(=O)(=O)N1CCN(c2ccc([N+](=O)[O-])c(NCc3cccnc3)c2)CC1,·,1%,·,·
O=S(=O)(c1ccc(Br)s1)N1CCCCC1,0%,-6%,6%,·
CCOc1ccc(NC(=O)c2ccc(CNc3c(N4CCCC4)c(=O)c3=O)cc2)cc1,·,-32%,·,·
O=C1C2CCCN2C(c2ccc(F)cc2)N1c1ccc(Cl)cc1 (stereo unspecified),3%,4µM*,2%,15
SMILES,Cruzain Triton,NS1 inh,Cruzain inh noDet,Flu NS1 inh
CCOc1cc(NC(=O)C2CC2)c(OCC)cc1NC(=O)c1ccccc1OCC,·,-1%,·,·
Cc1ccc(-n2c(/C=C/c3ccc(Br)s3)nc3ccccc3c2=O)cc1,1%,·,-11%,·
O=C(NN1C(=O)C2C3C=CC(C3)C2C1=O)c1ccccc1 (stereo unspecified),·,1%,·,·
CN(C)c1ccc(C2(c3ccc(N(C)C)cc3)OC(=O)c3cc(N)ccc32)cc1,·,8%,·,·
COC(=O)N1CCC2(CCN(CC(C)C)CC2)CC1,0%,·,-11%,·
COc1ccc(C)cc1NC(=O)CSc1nnc(-c2ccc(C)cc2)o1,-4%,-6%,-4%,·
Cc1ccc(S(=O)(=O)C/N=C(/NC(=S)N(c2ccccc2)c2ccccc2)c2ccccc2)cc1,-3%,10µM*,-3%,?
